Results published in PubChem BioAssay (NCI).
Compounds without any hit were thinned out: in the full panel of roughly 79,000, 15% have a hit. Rule as the data show it: active = growth inhibition above about 70%; inactive = the rest.

Key:
[1] = NCI Yeast Anticancer Drug Screen. Data for the rad50 strain (AID 155);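 also: 0% = growth of vehicle-only cultures of the same strain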; conditions: S. cerevisiae rad50 strain growth inhibition; at 50.0 µM; active compounds read high
Procedure, shortened: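 A DNA repair-deficient yeast mutant serves as the test organism; compound-induced growth inhibition is calculated against vehicle-treated cells.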

[2] = NCI Yeast Anticancer Drug Screen. Data for the mec2-1 strain (AID 157); conditions: S. cerevisiae mec2-1 strain, at 50.0 µM, active compounds read high
Procedure, shortened: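 Yeast mec2-1 mutant treated with compound. Readout: growth inhibition vs vehicle controls.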

[3] = NCI Yeast Anticancer Drug Screen. Data for the sgs1 mgt1 strain (AID 161);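 also: 0% = growth of cultures given vehicle only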; conditions: S. cerevisiae sgs1 mgt1 strain, at 50.0 µM, active compounds read high
Procedure, shortened: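 Test agents were incubated with a DNA-repair-mutant yeast strain. Growth was then read and compared against vehicle-treated controls.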

[4] = NCI Yeast Anticancer Drug Screen. Data for the cln2 rad14 strain (AID 165);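 also: 0% = growth equal to vehicle treated cultures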; conditions: S. cerevisiae cln2 rad14 strain, at 50.0 µM, active compounds read high
Procedure, shortened: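 cln2 rad14 yeast strain; compound exposure; growth inhibition read vs vehicle controls.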

[5] = NCI Yeast Anticancer Drug Screen. Data for the bub3 strain (AID 167); conditions: S. cerevisiae bub3 mutant strain, at 50.0 µM, active compounds read high
Procedure, shortened: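 Inhibition values come from growth of compound-treated mutant yeast normalised to vehicle-treated controls.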

[6] = NCI Yeast Anticancer Drug Screen. Data for the mlh1 rad18 strain (AID 175); conditions: S. cerevisiae mlh1 rad18 strain growth inhibition; at 50.0 µM; active compounds read high
Procedure, shortened: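 Yeast w/ defined DNA-repair lesions; compound exposure; growth vs vehicle controls → % inhibition.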

Measured: growth inhibition

COC(=O)CN(CC(=O)OC)C(C)=O
inactive: [1] -9.2% | [2] -4.35% | [3] -0.05% | [4] 2.7% | [5] 13.5% | [6] 0.6%

CC(C)CC1OCC(C)(C)CO1
inactive: [1] -0.6% | [2] -12.4% | [3] -11.3% | [4] -7.05% | [5] -7.9% | [6] -9.8%

CCOC(=O)C1=C(Nc2ccc(Cl)cc2Cl)OCC1=O
inactive: [1] -12.3% | [2] -5.85% | [3] -0.35% | [4] -13.9% | [5] -58.5% | [6] 10.2%

Cc1cc[n+](C)c(-c2ccccc2)c1
inactive: [1] 5.65% | [2] -2.25% | [3] 7% | [4] 21.2% | [5] 5.9% | [6] 11.6%

CN1C(=O)CCC1(O)C1C=CC=CC1 (stereo not given)
inactive: [1] 16.8% | [2] 7.55% | [3] 1.75% | [4] 16.9% | [5] -4.9% | [6] -2.85%

CCOC(=O)/C(=C\c1cc(C)c(OC(C)=O)c(OC)c1)NC(=O)c1ccccc1
inactive: [1] -17.1% | [2] -15.2% | [3] -11.1% | [4] 0.1% | [5] -3.45% | [6] -4.25%

CC(C)CCC(=S)N1CCN(c2ccccc2)CC1
inactive: [1] -0.4% | [2] 7.25% | [3] 2.2% | [4] -45.1% | [5] 2.05% | [6] -17.4%

CSCCC(NCCC#N)C(=O)O (stereo not given)
inactive: [1] -7.05% | [2] 19.4% | [3] 8.45% | [4] -12.9% | [5] -27.9% | [6] 2.85%

CC(=NCCN(CCN=C(C)c1c(O)cc(C)oc1=O)CCN=C(C)c1c(O)cc(C)oc1=O)c1c(O)cc(C)oc1=O
inactive: [1] 22.4% | [2] -4.3% | [3] 1.8% | [4] 11.4% | [5] 6.3% | [6] 21.8%

Cc1cc(C)nc(NS(=O)(=O)c2ccc(NC(=O)c3cccc4c(Nc5ccc(S(=O)(=O)N=C(N)N)cc5)c5ccccc5nc34)cc2)n1
inactive: [1] 0.75% | [2] 14.7% | [3] -10.5% | [4] 37.5% | [5] 26.1% | [6] 15.9%

N#CC12CCC(O)C(CC1)C2=O (stereo not given)
inactive: [1] 20.2% | [2] 0.85% | [3] 10.1% | [4] 15.2% | [5] -4.25% | [6] 20.6%

NNCCc1n[nH]c(=O)n1N
inactive: [1] -3.5% | [2] -18.4% | [3] 9.55% | [4] 2.55% | [5] 5.1% | [6] -8.15%

O=C1CCCC(=O)C1=Cc1c[nH]c2ccccc12
inactive: [1] 4.3% | [2] 2% | [3] -4.35% | [4] -43% | [5] -16.1% | [6] 15.1%

CC1=NN(c2ccccc2)C(=O)CC1
inactive: [1] -3.65% | [2] -8.8% | [3] 26.5% | [4] 16.6% | [5] 16.3% | [6] 5.05%

Cc1cc(C)n(/N=C/c2ccco2)c(=O)c1C#N
inactive: [1] -20.3% | [2] -33.1% | [3] -26.1% | [4] 11.4% | [5] -17.5% | [6] -10.7%

O=C(/C=C/c1ccccc1)Nc1ccccc1C(F)(F)F
inactive: [1] 4.45% | [2] 9.05% | [3] 0.7% | [4] -3.7% | [5] 12.6% | [6] 18.2%

O=C1CCC(C2(O)c3ccccc3-c3ccccc32)C(=O)N1 (stereo not given)
inactive: [1] -20.7% | [2] -16.1% | [3] -22.3% | [4] 22.4% | [5] 4.65% | [6] 1.4%

O=C1NC(=O)C2(CCC(O)C2)c2cc[n+]([O-])cc21 (stereo not given)
inactive: [1] -8.55% | [2] -41.4% | [3] -13.6% | [4] 8.25% | [5] -25.6% | [6] -83.8%

COc1[nH]c2ccccc2c1C=O
inactive: [1] 45.1% | [2] 30.6% | [3] 22.3% | [4] 17.1% | [5] 11% | [6] 24.1%

Cc1ccc(/[N+]([O-])=N/N2C(=O)c3ccccc3C2=O)cc1
inactive: [1] -15.4% | [2] -18.6% | [3] -10.1% | [4] -23.5% | [5] -16.6% | [6] -2.9%

CCCC(C)OC(=O)Nc1cccc(O)c1 (stereo not given)
inactive: [1] -2.3% | [2] -10.9% | [3] -5.3% | [4] -10.9% | [5] -21.5% | [6] -5.05%

COC(=O)C1CC/C(=N\Nc2ccc([N+](=O)[O-])cc2[N+](=O)[O-])CC1C(=O)OC (stereo not given)
inactive: [1] 10.2% | [2] -5.75% | [3] -8.75% | [4] -1.65% | [5] 5.2% | [6] 19.6%

O=C1C(Nc2ccccc2)=C(c2ccccc2)C(=O)N1c1ccccc1
inactive: [1] 1.15% | [2] -7.55% | [3] 0.7% | [4] -46.2% | [5] -11.8% | [6] -10.8%

CCOC(=O)CC(C)CCO (stereo not given)
inactive: [1] 5.4% | [2] -5.8% | [3] -11.4% | [4] -0.2% | [5] -0.3% | [6] -8.9%

NC(=O)c1ccccc1NC(=O)CCCOc1ccccc1
inactive: [1] -11.5% | [2] 8.35% | [3] 16.8% | [4] -5.8% | [5] -14.3% | [6] 9.2%

C[s+]1c2ccccc2c2ccccc21
inactive: [1] -65.8% | [2] -46.4% | [3] -32.9% | [4] -22.6% | [5] -13.2% | [6] -49.8%

N#CC1C(=O)NC(=S)NC1c1ccc(Cl)c(Cl)c1 (stereo not given)
inactive: [1] -3.15% | [2] -16.9% | [3] -25.9% | [4] -19.6% | [5] -13.8% | [6] -5.25%

CN(CCO)CC(O)Cn1cnc2c(N)ncnc21 (stereo not given)
inactive: [1] -12.5% | [2] -17.8% | [3] -31.5% | [4] 10.7% | [5] -19.4% | [6] 19.8%

CCCCCC1OC1CC1OC1CCCCCCCC(=O)O (stereo not given)
inactive: [1] -5.5% | [2] -21.1% | [3] -3.85% | [4] -14.8% | [5] -12.8% | [6] -13.4%

CC(=O)OC1C=CC(OC(C)=O)C2C1[C@H]1C3C=CC=CC3[C@@H]2S1=O (stereo not given in full)
inactive: [1] -36.8% | [2] -35.8% | [3] -17.2% | [4] -6.5% | [5] 6.25% | [6] -27.1%

COc1cc(CC2COC(=O)C2Cc2ccc(O)c(OC)c2)ccc1O (stereo not given)
inactive: [1] -4.85% | [2] 12.1% | [3] 0.35% | [4] -15.8% | [5] 22.4% | [6] 6.4%

CSC1(C)C(=O)Nc2cc(C(F)(F)F)ccc21 (stereo not given)
inactive: [1] 17.6% | [2] 1.5% | [3] 1.65% | [4] 17.4% | [5] 2% | [6] 3.4%

CC(C)C1CCC(C)(C(N)=O)C1 (stereo not given)
inactive: [1] 8.2% | [2] 2.65% | [3] -1.3% | [4] -23.4% | [5] -8.25% | [6] -2.1%

CCCCNC(=O)/C(=C\c1ccccc1)NC(C)=O
inactive: [1] 50.1% | [2] 12.1% | [3] 0.85% | [4] -8.45% | [5] 10.9% | [6] -14.2%

OCCCNc1nc2cc(Br)ccc2c2ccc(Br)cc12
inactive: [1] 47.6% | [2] 4.75% | [3] 23.9% | [4] -3.65% | [5] 0.1% | [6] 19.1%

Fc1ccc(-c2ncc(-c3ccccc3)o2)cc1
inactive: [1] 0.95% | [2] -22.9% | [3] 5.45% | [4] 0.05% | [5] -14.8% | [6] -12.9%

COc1c(C)cc(-c2cc(C)c(OC)c(C)c2)cc1C
inactive: [1] -3.45% | [2] 8.05% | [3] 1.7% | [4] 9.4% | [5] -8.8% | [6] -3.55%

CCOC(=O)C(NC(=O)CC)(Nc1ccccc1OC)C(F)(F)F (stereo not given)
inactive: [1] -40.9% | [2] -28.6% | [3] -28.6% | [4] -17.3% | [5] -25.2% | [6] -31.5%

COC(=O)/C=C(\C(=O)c1ccccc1)c1ccccc1
inactive: [1] 6.05% | [2] 4.25% | [3] -4.1% | [4] 8.95% | [5] 0.3% | [6] 11.9%

CCOc1ccc(N=Nc2ccc3oc(=O)c(C(=O)Nc4ccc(OC)cc4)cc3c2)cc1
inactive: [1] 11.4% | [2] 5.9% | [3] -17.7% | [4] -22.1% | [5] 0.8% | [6] 11.6%
